# Unmarked numbers belong to inactive results.
# Compound: OC1CN(Cc2sccc12)C(=O)CCl
# Test: log2 ratio of Biotin-Ahx-Ub-VS probe labelling (compound/DMSO); higher = less target engagement, active = hit call of the paper (q ≤ 0.05, log2 ratio ≤ -1)
# Conditions: compound concentration: 50uM; treatment time: 3 h
# Description: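 Round 2 competitive ABPP in HEK293T lysate. Purified HTC-D2B compounds were tested at 50 and 200 µM for 3 h, followed by Biotin-Ahx-Ub-VS enrichment and diaPASEF LC-MS/MS. Values are the average log2 ratio (compound/DMSO) from an unpaired t-test (n=3 treated, n=26 DMSO).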
# Sequence of UniProt O00303 (O00303 whole entry): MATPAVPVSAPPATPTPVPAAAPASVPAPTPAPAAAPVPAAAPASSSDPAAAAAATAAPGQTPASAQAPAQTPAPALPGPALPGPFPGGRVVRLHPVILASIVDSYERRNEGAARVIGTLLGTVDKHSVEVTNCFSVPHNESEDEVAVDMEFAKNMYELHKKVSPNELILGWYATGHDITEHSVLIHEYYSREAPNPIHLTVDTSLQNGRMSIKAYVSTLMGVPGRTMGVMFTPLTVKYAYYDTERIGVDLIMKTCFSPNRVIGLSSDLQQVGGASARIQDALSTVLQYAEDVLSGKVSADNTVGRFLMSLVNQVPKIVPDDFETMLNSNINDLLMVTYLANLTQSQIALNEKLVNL
# Sequence of UniProt Q8N6M0 (Q8N6M0 whole entry): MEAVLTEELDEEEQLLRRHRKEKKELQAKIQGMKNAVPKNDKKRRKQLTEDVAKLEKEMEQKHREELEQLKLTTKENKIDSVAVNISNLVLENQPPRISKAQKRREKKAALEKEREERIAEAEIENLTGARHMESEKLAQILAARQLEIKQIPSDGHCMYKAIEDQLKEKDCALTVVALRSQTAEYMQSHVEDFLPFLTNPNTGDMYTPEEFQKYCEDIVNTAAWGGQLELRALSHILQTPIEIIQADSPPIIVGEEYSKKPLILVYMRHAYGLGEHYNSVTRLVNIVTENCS
# Sequence of UniProt Q93009 (Q93009 whole entry, looked up): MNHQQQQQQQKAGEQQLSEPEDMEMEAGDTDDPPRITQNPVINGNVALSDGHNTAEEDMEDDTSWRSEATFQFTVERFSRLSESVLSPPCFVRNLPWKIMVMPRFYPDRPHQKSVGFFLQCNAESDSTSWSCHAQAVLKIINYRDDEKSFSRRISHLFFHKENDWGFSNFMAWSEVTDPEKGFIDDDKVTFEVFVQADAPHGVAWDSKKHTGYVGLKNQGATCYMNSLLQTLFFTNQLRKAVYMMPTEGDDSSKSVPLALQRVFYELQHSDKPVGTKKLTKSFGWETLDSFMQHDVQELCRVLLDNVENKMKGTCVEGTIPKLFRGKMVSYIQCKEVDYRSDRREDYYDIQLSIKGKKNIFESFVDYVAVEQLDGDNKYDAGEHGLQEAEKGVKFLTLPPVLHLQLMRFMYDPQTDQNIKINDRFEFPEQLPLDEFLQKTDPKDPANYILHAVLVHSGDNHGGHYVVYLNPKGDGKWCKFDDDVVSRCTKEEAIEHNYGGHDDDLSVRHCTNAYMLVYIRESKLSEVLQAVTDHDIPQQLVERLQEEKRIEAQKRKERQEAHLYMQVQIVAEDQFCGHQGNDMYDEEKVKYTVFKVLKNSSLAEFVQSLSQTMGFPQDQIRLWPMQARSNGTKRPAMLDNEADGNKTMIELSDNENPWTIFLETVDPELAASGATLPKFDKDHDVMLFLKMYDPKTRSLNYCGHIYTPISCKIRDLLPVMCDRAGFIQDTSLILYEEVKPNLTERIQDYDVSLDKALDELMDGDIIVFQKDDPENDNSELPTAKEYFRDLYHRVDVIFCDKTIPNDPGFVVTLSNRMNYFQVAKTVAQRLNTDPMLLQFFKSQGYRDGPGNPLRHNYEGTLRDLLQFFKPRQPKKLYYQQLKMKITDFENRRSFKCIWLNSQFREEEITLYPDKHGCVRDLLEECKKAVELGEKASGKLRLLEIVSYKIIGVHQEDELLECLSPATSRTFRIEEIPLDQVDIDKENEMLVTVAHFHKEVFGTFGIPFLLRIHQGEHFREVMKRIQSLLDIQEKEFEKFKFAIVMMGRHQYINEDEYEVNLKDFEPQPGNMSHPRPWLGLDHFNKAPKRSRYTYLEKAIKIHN
# Sequence of UniProt Q9UPU5 (Q9UPU5 whole entry): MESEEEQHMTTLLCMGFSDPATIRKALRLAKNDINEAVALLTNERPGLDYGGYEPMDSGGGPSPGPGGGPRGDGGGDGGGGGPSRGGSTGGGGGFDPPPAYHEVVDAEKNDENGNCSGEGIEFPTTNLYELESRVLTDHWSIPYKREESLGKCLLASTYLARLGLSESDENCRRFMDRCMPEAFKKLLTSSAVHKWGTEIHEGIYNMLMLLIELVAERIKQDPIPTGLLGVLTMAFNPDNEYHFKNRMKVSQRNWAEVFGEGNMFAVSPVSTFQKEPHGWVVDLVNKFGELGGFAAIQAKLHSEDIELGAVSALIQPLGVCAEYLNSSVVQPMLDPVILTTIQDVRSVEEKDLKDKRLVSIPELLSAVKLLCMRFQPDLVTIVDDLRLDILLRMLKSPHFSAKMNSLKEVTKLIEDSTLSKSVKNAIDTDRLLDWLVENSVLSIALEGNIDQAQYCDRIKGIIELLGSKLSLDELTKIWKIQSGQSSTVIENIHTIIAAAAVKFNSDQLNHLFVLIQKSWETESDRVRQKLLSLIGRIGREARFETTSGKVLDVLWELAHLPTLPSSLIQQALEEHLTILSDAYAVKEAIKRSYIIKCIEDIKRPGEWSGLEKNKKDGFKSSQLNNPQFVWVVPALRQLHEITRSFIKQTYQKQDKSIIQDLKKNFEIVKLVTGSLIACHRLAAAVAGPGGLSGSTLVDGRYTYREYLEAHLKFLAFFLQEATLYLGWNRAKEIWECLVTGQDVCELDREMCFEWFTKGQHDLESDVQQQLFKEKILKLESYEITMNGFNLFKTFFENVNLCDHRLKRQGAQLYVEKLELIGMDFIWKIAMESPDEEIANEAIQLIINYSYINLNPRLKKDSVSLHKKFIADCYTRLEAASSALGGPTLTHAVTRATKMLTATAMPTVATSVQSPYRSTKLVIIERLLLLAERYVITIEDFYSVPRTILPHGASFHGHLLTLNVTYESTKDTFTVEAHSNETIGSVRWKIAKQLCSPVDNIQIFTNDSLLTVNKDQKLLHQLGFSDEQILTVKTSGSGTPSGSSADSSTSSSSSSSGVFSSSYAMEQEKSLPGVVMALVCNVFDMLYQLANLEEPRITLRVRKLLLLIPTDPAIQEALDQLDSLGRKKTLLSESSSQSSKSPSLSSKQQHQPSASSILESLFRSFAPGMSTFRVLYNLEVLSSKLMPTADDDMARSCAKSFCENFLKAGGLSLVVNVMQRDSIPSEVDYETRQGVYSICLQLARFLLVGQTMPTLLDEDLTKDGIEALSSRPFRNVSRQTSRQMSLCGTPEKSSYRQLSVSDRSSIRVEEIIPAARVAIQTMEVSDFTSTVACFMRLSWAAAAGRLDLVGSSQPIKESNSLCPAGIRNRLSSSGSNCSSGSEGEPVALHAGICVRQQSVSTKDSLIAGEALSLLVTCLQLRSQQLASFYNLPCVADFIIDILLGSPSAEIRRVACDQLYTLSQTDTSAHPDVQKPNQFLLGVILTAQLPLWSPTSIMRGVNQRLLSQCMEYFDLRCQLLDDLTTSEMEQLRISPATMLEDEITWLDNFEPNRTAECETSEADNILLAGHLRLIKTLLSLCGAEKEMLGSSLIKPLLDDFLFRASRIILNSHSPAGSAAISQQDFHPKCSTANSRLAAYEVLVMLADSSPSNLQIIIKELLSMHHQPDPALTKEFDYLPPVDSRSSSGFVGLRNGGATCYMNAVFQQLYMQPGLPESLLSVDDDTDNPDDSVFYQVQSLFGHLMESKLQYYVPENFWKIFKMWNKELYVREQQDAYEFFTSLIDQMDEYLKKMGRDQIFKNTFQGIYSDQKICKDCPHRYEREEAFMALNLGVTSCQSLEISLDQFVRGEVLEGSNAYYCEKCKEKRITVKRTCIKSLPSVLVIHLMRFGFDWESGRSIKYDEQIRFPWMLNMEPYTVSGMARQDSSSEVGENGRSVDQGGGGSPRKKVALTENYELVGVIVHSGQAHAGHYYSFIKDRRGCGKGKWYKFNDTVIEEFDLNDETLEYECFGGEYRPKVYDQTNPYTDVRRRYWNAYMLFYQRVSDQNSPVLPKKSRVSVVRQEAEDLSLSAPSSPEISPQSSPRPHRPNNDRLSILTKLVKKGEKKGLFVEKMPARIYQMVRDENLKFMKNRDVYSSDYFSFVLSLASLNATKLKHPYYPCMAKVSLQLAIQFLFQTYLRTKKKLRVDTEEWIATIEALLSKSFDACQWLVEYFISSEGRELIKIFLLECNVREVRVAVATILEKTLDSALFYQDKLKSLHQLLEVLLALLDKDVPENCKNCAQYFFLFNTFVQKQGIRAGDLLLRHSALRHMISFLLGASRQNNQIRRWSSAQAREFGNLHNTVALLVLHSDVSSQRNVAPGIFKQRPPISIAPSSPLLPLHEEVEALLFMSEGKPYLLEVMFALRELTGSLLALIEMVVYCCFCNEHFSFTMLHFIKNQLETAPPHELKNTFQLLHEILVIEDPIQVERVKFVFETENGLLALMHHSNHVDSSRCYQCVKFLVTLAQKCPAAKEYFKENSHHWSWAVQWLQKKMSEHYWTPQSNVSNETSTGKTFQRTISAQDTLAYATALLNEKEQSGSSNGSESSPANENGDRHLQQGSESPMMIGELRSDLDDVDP
# Sequence of UniProt P54578 (P54578 whole entry): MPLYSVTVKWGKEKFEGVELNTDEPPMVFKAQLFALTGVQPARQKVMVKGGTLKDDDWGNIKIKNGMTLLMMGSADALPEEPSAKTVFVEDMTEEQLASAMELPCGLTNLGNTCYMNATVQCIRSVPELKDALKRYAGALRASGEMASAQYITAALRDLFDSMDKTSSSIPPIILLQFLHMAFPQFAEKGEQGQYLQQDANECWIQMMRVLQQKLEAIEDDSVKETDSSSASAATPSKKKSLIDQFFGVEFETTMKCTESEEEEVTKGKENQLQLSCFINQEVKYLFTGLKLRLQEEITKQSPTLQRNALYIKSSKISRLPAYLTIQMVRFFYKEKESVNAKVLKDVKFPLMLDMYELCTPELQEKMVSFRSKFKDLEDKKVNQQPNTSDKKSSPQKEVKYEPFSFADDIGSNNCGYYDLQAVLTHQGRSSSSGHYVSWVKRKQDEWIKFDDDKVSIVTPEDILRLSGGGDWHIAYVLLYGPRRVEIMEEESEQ
# Sequence of UniProt P15374 (P15374 whole entry): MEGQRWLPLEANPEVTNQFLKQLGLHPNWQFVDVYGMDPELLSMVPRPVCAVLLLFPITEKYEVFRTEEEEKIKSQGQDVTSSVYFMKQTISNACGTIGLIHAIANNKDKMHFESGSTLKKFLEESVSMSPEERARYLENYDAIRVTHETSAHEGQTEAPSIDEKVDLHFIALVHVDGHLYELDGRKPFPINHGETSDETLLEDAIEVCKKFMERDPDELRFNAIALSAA
row,Target,log2 ratio of Biotin-Ahx-Ub-VS probe labelling
1,OTUD6B (UniProt Q8N6M0),-0.139
2,USP24 (UniProt Q9UPU5),-0.165
3,USP54 (UniProt Q70EL1),0.561
4,UCHL1 (UniProt P09936),-0.248
5,USP22 (UniProt Q9UPT9),0.0108
6,UniProt P51784,0.0374
7,USP9X (UniProt Q93008),0.00293
8,USP25 (UniProt Q9UHP3),0.472
9,EIF3F (UniProt O00303),-0.0817
10,USP7 (UniProt Q93009),-0.155
11,OTUD7B (UniProt Q6GQQ9),-4.49 (active)
12,USP42 (UniProt Q9H9J4),-0.224
13,PSMD7 (UniProt P51665),-0.579
14,MINDY4 (UniProt Q4G0A6),0.0365
15,USP14 (UniProt P54578),-0.385
16,ALG13 (UniProt Q9NP73),0.00409
17,USP34 (UniProt Q70CQ2),-0.156
18,UniProt Q9UGI0,-0.451
19,YOD1 (UniProt Q5VVQ6),-0.198
20,UCHL3 (UniProt P15374),-0.332

# Same assay, conditions: compound concentration: 200uM; treatment time: 3 h
row,Target,log2 ratio of Biotin-Ahx-Ub-VS probe labelling
1,OTUD6B (UniProt Q8N6M0),-0.239
2,USP24 (UniProt Q9UPU5),-0.557
3,USP54 (UniProt Q70EL1),-0.559
4,UCHL1 (UniProt P09936),-0.0486
5,USP22 (UniProt Q9UPT9),-0.267
6,UniProt P51784,-0.0603
7,USP9X (UniProt Q93008),-0.116
8,USP25 (UniProt Q9UHP3),0.301
9,EIF3F (UniProt O00303),0.103
10,USP7 (UniProt Q93009),-0.426
11,OTUD7B (UniProt Q6GQQ9),-5.43 (active)
12,USP42 (UniProt Q9H9J4),0.0756
13,PSMD7 (UniProt P51665),0.371
14,MINDY4 (UniProt Q4G0A6),0.686
15,USP14 (UniProt P54578),-0.604
16,ALG13 (UniProt Q9NP73),-0.0817
17,USP34 (UniProt Q70CQ2),-0.0909
18,UniProt Q9UGI0,-1.5 (active)
19,YOD1 (UniProt Q5VVQ6),-0.139
20,UCHL3 (UniProt P15374),-0.337

# — the supplement of paper PMC11732987, “Enantioselective OTUD7B fragment discovery through chemoproteomics screening and high-throughput optimisation” (Communications Chemistry, 2025)
